Calls of active or inactive are those of the source.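 How the source made its calls: active means inhibition above the hit cutoff set in the earlier primary screen (cut at about 27% in these data); inactive means the rest.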

For the assay, the target named is Protein phosphatase methylesterase 1 (Homo sapiens) (UniProt Q9Y570). In words: PME-1 inhibitor activity retest, confirmation, biochemical, fluorescence polarization, FP-Rh probe, triplicate (AID 2171).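 Further: 0% = enzyme with DMSO and 100% = wells lacking PME-1.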 Particulars: recombinant PME-1, FP-Rh probe fluorescence polarization; at 5.9 µM; stronger effect = higher value.
Chain of Protein phosphatase methylesterase 1 (Homo sapiens) (Q9Y570 whole entry, looked up): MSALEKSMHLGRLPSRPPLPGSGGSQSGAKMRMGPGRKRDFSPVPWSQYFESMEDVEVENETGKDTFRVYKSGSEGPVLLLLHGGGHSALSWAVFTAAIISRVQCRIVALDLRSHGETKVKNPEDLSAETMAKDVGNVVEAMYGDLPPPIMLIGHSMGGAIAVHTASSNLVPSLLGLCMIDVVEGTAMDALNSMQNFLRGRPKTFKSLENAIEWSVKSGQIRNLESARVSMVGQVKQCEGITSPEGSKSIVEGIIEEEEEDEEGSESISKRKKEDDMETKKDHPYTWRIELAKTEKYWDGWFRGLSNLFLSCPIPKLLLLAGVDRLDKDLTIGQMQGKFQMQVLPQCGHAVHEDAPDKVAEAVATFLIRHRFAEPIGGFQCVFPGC
As to `CC1=Nc2ccccc2/C1=C\c1sc(Nc2ccc(C)cc2)nc1O`, the inhibition is 42.2% (active).
`N#CC1=C(N)C(C#N)(C#N)C(c2ccncc2)C2CN(C(=O)OCc3ccccc3)CC=C12` (stereo not given): the inhibition was 28.3% (active).
Consider `Cc1cccnc1Nc1nc(-c2ccc(O)c(O)c2)cs1`, for which the inhibition is 14.8% (inactive).
`O=C(O)c1cc(NN=C2c3ccccc3-c3ccccc32)ccc1Cl`: the inhibition was 41.9% (active).
Then `C/C(=N/Nc1nc(-c2ccccc2F)nc2ccccc12)c1ccccc1O`, with 3.91% (inactive); and `O=C(N=Nc1c(O)n(Cc2ccccc2)c2ccccc12)c1cc2ccccc2cc1O`, with 54.8% (active).
Then `O=S(=O)(Nc1nc2ccccc2nc1Nc1cccc(S(=O)(=O)N2CCCCC2)c1)c1ccccc1`, with 34.9% (active); and `Clc1ccc2[nH]c3c(c2c1)CCc1cn[nH]c1-3`, with 21.1% (inactive); and `COc1ccc(N=Nc2nc(-c3ccccc3)c(-c3ccccc3)[nH]2)cc1`, with 10.8% (inactive).
For `Cc1ccc(-n2c(O)c(/C=N/Nc3ccc(S(=O)(=O)N4CCOCC4)cc3[N+](=O)[O-])c3ccccc3c2=O)c(C)c1`, the inhibition was 37.9% (active).
Then `COc1ccc(N/N=C(\C=N\O)C(=O)c2ccc(OC)cc2)cc1`, with 58.9% (active); and `COc1cc2c(C#N)c(N3CCN(c4ccccc4OC)CC3)nc(N)c2c(N)n1`, with 78% (active); and `COc1ccc(N=Nc2nc3ccc(Br)cc3n2C)cc1`, with 29.7% (active).
Then `O=C(O)c1cccc(-n2c(/C=C/c3ccc([N+](=O)[O-])cc3)nc3ccccc3c2=O)c1`, with 24.3% (inactive); and `O=C1[C@@H]2Cc3c([nH]c4ccccc34)C(c3ccccc3)N2C(=O)CN1C1CC1` (stereo not given in full), with 5.42% (inactive); and `Cc1cc(NS(=O)(=O)c2ccc(Nc3nc(-c4sc(NC(=O)c5ccccc5)nc4C)cs3)cc2)no1`, with 70.6% (active).
For the molecule `COc1ccc(-c2c/c(=N\c3nc(-c4ccccc4)c(C)s3)c3ccccc3o2)cc1O`, the inhibition was 20.8% (inactive).
Then `Oc1[nH]c2ccccc2c1N=Nc1nc2ccccc2s1`, with 14.1% (inactive).
Then `COc1ccc(NS(=O)(=O)c2ccc3oc(Nc4ccc5c(c4)OCCO5)nc3c2)cc1`, with 12.1% (inactive).
Regarding `O=C(O)c1cccc(-c2ccc(/C=N/Nc3ccc([N+](=O)[O-])cc3)o2)c1`, the inhibition is 31.7% (active).
For the molecule `COc1cc(/C=C/c2ccc3cccc(O)c3n2)ccc1O`, the inhibition is 53.6% (active).
For `O=C(O)c1ccc(N/N=C/c2ccc(OC(=O)c3cccc(Cl)c3)cc2)cc1`, the inhibition was 37% (active).
Consider `COc1ccc(S(=O)(=O)N2CCCCCC2)cc1NC(=O)Cc1cc(OC)c(OC)c(OC)c1`, for which the inhibition is 64% (active).
As for `O=c1nc(/C=C/c2cc([N+](=O)[O-])ccc2Cl)cc(C(F)(F)F)[nH]1`, the inhibition is 25.3% (inactive).
Then `Cc1oc(-c2ccc3ccccc3c2)nc1CN(C)C(C)c1ccncn1` (stereo not given), with 4.93% (inactive); and `C/C(=N\Nc1cccc([N+](=O)[O-])c1)c1ccccc1O`, with 39.4% (active); and `COc1ccc(Br)cc1CNc1ccc(O)cc1`, with 9.35% (inactive).
The same measure for `O=S(=O)(c1ccc(-c2csc(Nc3ccc(Br)cc3)n2)cc1)N1CCCC1`: 16.5% (inactive); for `Cc1ccccc1OCC(=O)NC(=S)Nc1cccc2cc(O)ccc12`: 20.7% (inactive); for `Cc1ccc(O)c(C(=O)c2cc(C#N)c(=O)n(-c3nccs3)c2)c1`: -1.15% (inactive).
Turning to `Cc1ccc(NC(=S)NC(=O)c2ccc(-c3ccc(Cl)cc3)o2)c(O)c1`, the inhibition is 22.9% (inactive).
In the case of `O=C(COC(=O)c1cccc2c1C(=O)c1ccccc1C2=O)NC1CCCCC1`, the inhibition was 56.5% (active).
`Cc1cc(C)c2[nH]c(O)c(N=NC(=O)c3cc4c(s3)CCCC4)c2c1`: the inhibition was 31.9% (active).
For the molecule `Cc1ccccc1NC1=C/C(=N\S(=O)(=O)c2cccs2)c2ccccc2C1=O`, the inhibition was 38.4% (active).
Consider `COc1cc(OC)cc(-c2nnc(Nc3nc4c(F)cccc4s3)o2)c1`, for which the inhibition was 56.2% (active).
The same measure for `Nc1c(C(=O)Nc2ccccc2)sc2nc(-c3ccco3)ccc12`: 59.5% (active); for `Cc1ccc2sc(NNC(=O)c3cc(=O)c4ccccc4o3)nc2c1C`: 68.1% (active).
The same measure for `COc1ccc2[nH]c(O)c(N=NC(=O)c3ccc(NS(=O)(=O)c4cccs4)cc3)c2c1`: 19.4% (inactive).
For the molecule `Cc1cc(-c2ccccc2)nc(N/N=C/c2ccc(O)cc2O)n1`, the inhibition is 70.4% (active).
The same measure for `C=CCOc1ccc(/C=N/NC(=O)c2cc3c(OC)cc(OC)cc3[nH]2)cc1`: 24.4% (inactive).

The values above are taken from PubChem BioAssay.
